For assay [1], the target named is Glucocorticoid receptor (Homo sapiens) (UniProt P04150). The assay can be described thus: qHTS assay for small molecule agonists of glucocorticoid receptor signaling (AID 588532; active means well fitted curve in the direction sought with a large enough effect in the signal ratio, with a control signal flat; the % refers to the signal ratio;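 further: 100% = dexamethasone at 0.1 µM and 0% = DMSO only wells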). The settings on record: HeLa MMTV-bla, beta-lactamase ratio, agonist, 18 h; activation: stronger effect = higher value, percent of dexamethasone control, DMSO zero. The essentials: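 Agonist-mode qHTS: GRE-driven beta-lactamase in HeLa cells exposed 18 h to titrated compounds (up to 92 uM), then CCF4 ratio read after 2 h at RT; Hill-fitted EC50, efficacy relative to 0.1 uM dexamethasone.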
Sequence of Glucocorticoid receptor (Homo sapiens) (P04150 whole entry, looked up): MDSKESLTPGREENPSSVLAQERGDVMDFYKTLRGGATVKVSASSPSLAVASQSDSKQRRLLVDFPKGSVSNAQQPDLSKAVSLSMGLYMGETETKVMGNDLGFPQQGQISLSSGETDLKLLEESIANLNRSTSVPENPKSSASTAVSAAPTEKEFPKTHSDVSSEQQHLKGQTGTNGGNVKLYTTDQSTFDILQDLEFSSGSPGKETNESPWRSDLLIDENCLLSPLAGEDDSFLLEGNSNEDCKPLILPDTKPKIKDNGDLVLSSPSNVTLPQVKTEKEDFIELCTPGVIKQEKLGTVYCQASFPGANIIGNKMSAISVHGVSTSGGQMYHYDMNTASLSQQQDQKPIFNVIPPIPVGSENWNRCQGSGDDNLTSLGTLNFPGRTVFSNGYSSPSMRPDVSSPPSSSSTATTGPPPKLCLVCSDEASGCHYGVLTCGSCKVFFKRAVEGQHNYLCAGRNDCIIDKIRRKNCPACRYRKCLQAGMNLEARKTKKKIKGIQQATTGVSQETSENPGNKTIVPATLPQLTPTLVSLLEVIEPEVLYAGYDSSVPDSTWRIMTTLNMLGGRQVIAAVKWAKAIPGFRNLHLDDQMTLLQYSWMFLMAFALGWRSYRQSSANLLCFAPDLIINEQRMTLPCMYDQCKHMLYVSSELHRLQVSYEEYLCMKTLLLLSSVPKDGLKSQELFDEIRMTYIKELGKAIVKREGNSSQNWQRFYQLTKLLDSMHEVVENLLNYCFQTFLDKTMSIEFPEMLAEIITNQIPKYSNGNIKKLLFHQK
In general terms: In qHTS, concentration-response curves come from the screen itself.

The target is the same in assay [2]. The assay can be described thus: qHTS assay for small molecule antagonists of glucocorticoid receptor signaling (AID 588533; active means well fitted inhibition curve with a large enough effect in the signal ratio, with a control signal flat, not every such curve was filed as active; the % refers to the signal ratio;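 further: cells stimulated with 2 nM dexamethasone as agonist; on the % scale 0 is the no-effect control and ±100 the full control effect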). The essentials:
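Antagonist-mode qHTS: compound titrations added to GRE-bla HeLa cells, then dexamethasone 2 nM final; 18 h, 37 C. CCF4 FRET fluorescence normalized to dexamethasone and DMSO; IC50 from Hill fit.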

Assay [3] addresses Peroxisome proliferator-activated receptor delta (Homo sapiens) (UniProt Q03181). Kind of assay: qHTS assay for small molecule agonists of peroxisome proliferator-activated receptor delta signaling (AID 588534).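 Further: 0% = DMSO basal wells and 100% = positive control agonist at 10 µM.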 The essentials:
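Fluorescence from CCF4 substrate cleavage by beta-lactamase reporter, read 2 hrs at RT, measured agonist activity. Compounds were tested with 18 hrs exposure at 37 C. Concentration-response data fitted to Hill equation.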

Assay [4] in a line: qHTS assay for small molecule antagonists of peroxisome proliferator-activated receptor delta signaling (AID 588535; active means well fitted inhibition curve with a large enough effect in the signal ratio, with a control signal flat, not every such curve was filed as active; the % refers to the signal ratio;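 on max response: cells co-treated with a PPAR-delta agonist as stimulator during compound exposure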). The settings on record: HEK293T PPARd-UAS-bla, beta-lactamase FRET ratio, 18 h; 460 nm channel. The essentials:
(§1)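 HEK293T PPAR-delta-UAS-bla cells, 4000/well, 2% charcoal/dextran FBS; 5 h 37 C; cpd titration; 18 h 37 C; CCF4 2 h RT; FI 460/530 nm; Hill fit → IC50, efficacy.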

For assay [5], the target named is Peroxisome proliferator-activated receptor delta (Homo sapiens) (UniProt Q03181). The description is as above. The essentials: as §1
Sequence of Peroxisome proliferator-activated receptor delta (Homo sapiens) (Q03181 whole entry, looked up): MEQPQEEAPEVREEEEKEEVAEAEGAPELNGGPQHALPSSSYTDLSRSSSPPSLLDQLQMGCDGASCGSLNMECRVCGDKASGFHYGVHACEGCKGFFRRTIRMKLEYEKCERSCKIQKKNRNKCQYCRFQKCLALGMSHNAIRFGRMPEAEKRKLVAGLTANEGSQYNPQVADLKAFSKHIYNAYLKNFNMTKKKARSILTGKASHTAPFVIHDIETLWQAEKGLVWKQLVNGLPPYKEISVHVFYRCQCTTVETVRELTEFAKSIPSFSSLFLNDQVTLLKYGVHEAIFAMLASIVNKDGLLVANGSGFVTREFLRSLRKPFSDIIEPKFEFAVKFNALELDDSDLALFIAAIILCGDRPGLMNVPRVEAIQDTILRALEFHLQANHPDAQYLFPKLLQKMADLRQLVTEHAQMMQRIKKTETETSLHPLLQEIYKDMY
The target in assay [6] is Peroxisome proliferator-activated receptor gamma (Homo sapiens) (UniProt P37231). The assay can be described thus: qHTS assay for small molecule agonists of peroxisome proliferator-activated receptor gamma signaling (AID 588536; active means well fitted curve in the direction sought with a large enough effect in the signal ratio, with a control signal flat, not every such curve was filed as active; the % refers to the signal ratio;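 further: 0% = DMSO basal wells and 100% = rosiglitazone at 2 µM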). The essentials: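 Test agents, titrated, stimulated HEK293 UAS-bla cells overnight (16 h, 37 C). Substrate CCF4 was then added for two hours at room temperature before fluorescence reading.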
Sequence of Peroxisome proliferator-activated receptor gamma (Homo sapiens) (P37231 whole entry, looked up): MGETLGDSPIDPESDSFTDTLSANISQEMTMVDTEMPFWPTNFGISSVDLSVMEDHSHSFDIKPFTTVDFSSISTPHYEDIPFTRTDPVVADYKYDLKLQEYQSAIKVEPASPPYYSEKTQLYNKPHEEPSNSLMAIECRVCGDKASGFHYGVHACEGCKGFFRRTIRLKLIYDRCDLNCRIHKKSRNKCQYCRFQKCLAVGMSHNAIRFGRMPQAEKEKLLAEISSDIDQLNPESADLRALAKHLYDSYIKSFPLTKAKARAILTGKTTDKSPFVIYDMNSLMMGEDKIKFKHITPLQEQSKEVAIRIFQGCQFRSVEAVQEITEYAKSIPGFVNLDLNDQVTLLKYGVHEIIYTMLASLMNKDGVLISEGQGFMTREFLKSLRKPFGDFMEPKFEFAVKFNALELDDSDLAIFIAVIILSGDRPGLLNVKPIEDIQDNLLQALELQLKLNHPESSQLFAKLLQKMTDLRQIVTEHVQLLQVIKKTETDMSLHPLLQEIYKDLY

For assay [7] the target is unchanged. The assay can be described thus: qHTS assay for small molecule antagonists of peroxisome proliferator-activated receptor gamma signaling (AID 588537; active means well fitted inhibition curve with a large enough effect in the signal ratio, with a control signal flat, not every such curve was filed as active; the % refers to the signal ratio;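 further: reporter cells co-stimulated with 50 nM rosiglitazone agonist during compound treatment; % of control where 0% means no effect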). The essentials: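 Antagonist mode, beta-lactamase reporter in HEK293; charcoal/dextran FBS 1%; 3000 cells/well, 37 C 6-6.5 h; cpd titration + rosiglitazone 50 nM final, 16 h 37 C; CCF4, 2 h RT; 460/530 nm; Hill fit → IC50, efficacy.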

Assay [8] is described as follows: qHTS assay for small molecule agonists of retinoid X receptor alpha signaling (AID 588544).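 On activation: 0% = DMSO basal wells and 100% = reference agonist.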 The settings on record: HEK293T RXRa-UAS-bla, beta-lactamase reporter, 18 h; 530 nm emission.
Assay [9] addresses Retinoic acid receptor RXR-alpha (Homo sapiens) (UniProt P19793). The description is as above.
Assay [10] concerns the target Thyroid hormone receptor beta (Homo sapiens) (UniProt P10828). Kind of assay: qHTS assay for small molecule agonists of thyroid hormone receptor beta signaling (AID 588545).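 Further: 0% = DMSO only and 100% = 10 nM T3.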 The essentials: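 Stimulation of a TR-driven beta-lactamase reporter was quantified in GripTite HEK 293 cells. Compound series ran for 18 hrs; curves were normalized to T3 and DMSO controls and fitted to yield EC50.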

A short description of assay [11]: qHTS assay for small molecule antagonists of retinoid X receptor alpha signaling (AID 588546; active means well fitted inhibition curve with a large enough effect in the signal ratio, with a control signal flat, not every such curve was filed as active; the % refers to the signal ratio; further: potency means the concentration at half of the fitted maximal effect;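 on max response: cells stimulated with 9-cis-retinoic acid as agonist; on the % scale 0 is the no-effect control and ±100 the full control effect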). The settings on record: HEK293T RXRa-UAS-bla, beta-lactamase ratio, antagonist mode; measured here: W530 green channel, cytotoxicity proxy. The essentials:
(§2)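 Beta-lactamase reporter inhibition, read as CCF4 fluorescence ratio (ex 405, em 460/530 nm) after 2 h at RT. HEK293T UAS-bla cells, 2500/well, were stimulated with 9-cis-RA at 500 or 100 nM final alongside test compound for 18 h at 37 C.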

Assay [12] addresses Retinoic acid receptor RXR-alpha (Homo sapiens) (UniProt P19793). The description is as above. The following applies: HEK293T RXRa-UAS-bla, beta-lactamase ratio, antagonist mode. The essentials: as §2
Assay [13] concerns the target Thyroid hormone receptor beta (Homo sapiens) (UniProt P10828). Kind of assay: qHTS assay for small molecule antagonists of thyroid hormone receptor beta signaling (AID 588547; active means well fitted inhibition curve with a large enough effect in the signal ratio, with a control signal flat, not every such curve was filed as active; the % refers to the signal ratio;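 further: cells stimulated with 0.4 nM T3 agonist during compound exposure; series mostly up to about 77 µM; on the % scale 0 is the no-effect control and ±100 the full control effect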). The settings on record: TR-UAS-bla HEK293, beta-lactamase ratio, antagonist mode, 18 h. The essentials: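 Inhibition of T3-driven (0.4nM final) beta-lactamase reporter activity was measured over 0.59 nM to 92 uM compound after 18 h at 37 C. The cells were GripTite HEK293 TR-UAS-bla in charcoal/dextran-stripped serum, with CCF4 ratio read-out and IC50 from Hill fits.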

A short description of assay [14]: qHTS assay for small molecule activators of the p53 signaling pathway (AID 651743; active means well fitted activation curve with a large enough effect in the signal ratio, not every such curve was filed as active; the % refers to the signal ratio; further: series mostly up to about 92 µM; % of control where 0% means no effect). The settings on record: HCT-116 p53RE-bla, beta-lactamase FRET ratio, 16 h; activation: stronger effect = higher value. The essentials:
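Read-out is fluorescence intensity from the LiveBLAzer B/G FRET substrate, added for 2 hours at room temperature after HCT-116 p53RE-bla cells had been incubated with compounds for 16 hours at 37 C.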

The nature of assay [15]: qHTS assay for small molecule activators of the nuclear factor-kappa B (NF-kB) signaling pathway (AID 651749; active means well fitted activation curve with a large enough effect in the signal ratio; the % refers to the signal ratio; further: series mostly up to about 77 µM; % of control where 0% means no effect). The following applies: NF-kB-bla ME-180 cells, beta-lactamase FRET ratio, 16 h; activation: stronger effect = higher value. The essentials: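 Readout: beta-lactamase reporter driven by an NF-kB response element, detected fluorescently as loss of FRET. Cells were the ME-180 line, treated 16 hr at 37C with pin-transferred compound.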

Assay [16] is described as follows: qHTS assay for environmental chemicals that activate the Aryl hydrocarbon Receptor (AhR) signaling pathway (AID 651777; active means well fitted curve in the direction sought with a large enough effect; an effect the other way counts as inactive or inconclusive; further: % of control where 0% means no effect; nearly all actives have a fitted effect of over 15% in size). The settings on record: 1A2-DRE human hepatoma cells, luciferase, 24 h; activation: stronger effect = higher value. The essentials:
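Stable CYP1A2 promoter/DRE-luciferase human hepatoma line treated 24 hr; One-Glo luminescence, 30 min RT.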

Assay [17] has as its target Peroxisome proliferator-activated receptor alpha (Homo sapiens) (UniProt Q07869). Kind of assay: qHTS assay for small molecule agonists of the peroxisome proliferator-activated receptor alpha (PPARalpha) signaling pathway (AID 651778; active means well fitted curve in the direction sought with a large enough effect; an effect the other way counts as inactive or inconclusive; further: % of control where 0% means no effect). The settings on record: PathHunter PPARalpha complementation, chemiluminescence, 6 h; max response: stronger effect = higher value. The essentials: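 Chemiluminescence from complemented enzyme reported PPARalpha activation in cells after 6 hr of compound treatment at 37 C. The detection reagent was incubated for 60 min at room temperature, and compounds were scored as agonists.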

Assay [18] in a line: qHTS assay for small molecule agonists of the antioxidant response element (ARE) signaling pathway measured by Nrf2-dependant transcriptional activity (AID 720636; active means well fitted curve in the direction sought with a large enough effect in the repeat runs; an effect the other way counts as inactive or inconclusive;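 further: HepG2 cells with an ARE-driven luciferase reporter; % of control where 0% means no effect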). The essentials: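 Reporter gene assay, HepG2 ARE-luc: 16 hr compound, 37 C, 5% CO2; read-out luciferase luminescence.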
Assay [19] can be described thus: qHTS assay for small molecule agonists of the antioxidant response element (ARE) signaling pathway measured by Nrf2-dependant transcriptional activity - cell viability counter screen (AID 720653; active means well fitted curve in the direction sought with a large enough effect in the repeat runs; an effect the other way counts as inactive or inconclusive; further: on the % scale 0 is the no-effect control and ±100 the full control effect). The following applies: ARE-bla HepG2 viability, CellTiter-Glo ATP luminescence, 16 h; max response: stronger effect = lower value. The essentials:
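Cytotoxicity counter screen: intracellular ATP quantified by CellTiter-Glo luminescence in the same ARE-bla HepG2 plates, after 16 h compound exposure and a 2 h beta-lactamase substrate step.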

Assay [20] in a line: qHTS assay for cell viability of HEK293 cells (AID 743288; active means well fitted curve in the direction sought with a large enough effect; an effect the other way counts as inactive or inconclusive; further: nearly all actives have a fitted effect of over 50% in size; further: potency means the concentration at half of the fitted maximal effect). The settings on record: ATP luminescence (CellTiter-Glo), 18 h; max response: stronger effect = lower value. The essentials: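 Luminescent ATP quantitation served as the viability read-out. Cells (parental HEK293, 2,000/well) received compounds after at least 5 h at 37 C and were exposed for 18 h before a 30 min room-temperature reagent step.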

Assay [21] is described as follows: qHTS assay for cell viability of the p53RE-bla HCT-116 cell line (AID 743292; active means well fitted curve in the direction sought with a large enough effect; an effect the other way counts as inactive or inconclusive; further: nearly all actives have a fitted effect of over 55% in size; further: potency means the concentration at half of the fitted maximal effect). The essentials:
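Readout: CellTiter-Glo luminescence after 30 min RT. Treatment: compounds in DMSO, 16 h, 37 C. Cells: CellSensor p53RE-bla HCT-116, 4,000/well, preincubated 5 h.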

Assay [22] has as its target Nuclear receptor subfamily 1 group I member 2 (Rattus norvegicus) (UniProt Q9R1A7). The assay can be described thus: qHTS assay for small molecule activators of the rat pregnane X receptor (rPXR) signaling pathway (AID 651751; call rule not given here; further: 0% is about no effect). The settings on record: rPXR reporter cells, luciferase (One-Glo), 24 h.
The target of assay [23] is Bile acid receptor (Homo sapiens) (UniProt Q96RI1). The assay can be described thus: qHTS assay for small molecule agonists of farnesoid X receptor signaling (AID 588527).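 Further: series mostly up to about 77 µM; 0% = vehicle basal and 100% = reference agonist.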 The settings on record: HEK293T FXR-UAS-bla, beta-lactamase ratio, 16 h; activation: stronger effect = higher value. The essentials: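 Read-out: beta-lactamase reporter fluorescence with CCF4 substrate in GeneBLAzer FXR-UAS-bla HEK293T cells, after 16 h compound exposure at 37 C. Response scaled between DMSO basal (0%) and chenodeoxycholic acid at 100 uM (100%).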
Sequence of Bile acid receptor (Homo sapiens) (Q96RI1 whole entry, looked up): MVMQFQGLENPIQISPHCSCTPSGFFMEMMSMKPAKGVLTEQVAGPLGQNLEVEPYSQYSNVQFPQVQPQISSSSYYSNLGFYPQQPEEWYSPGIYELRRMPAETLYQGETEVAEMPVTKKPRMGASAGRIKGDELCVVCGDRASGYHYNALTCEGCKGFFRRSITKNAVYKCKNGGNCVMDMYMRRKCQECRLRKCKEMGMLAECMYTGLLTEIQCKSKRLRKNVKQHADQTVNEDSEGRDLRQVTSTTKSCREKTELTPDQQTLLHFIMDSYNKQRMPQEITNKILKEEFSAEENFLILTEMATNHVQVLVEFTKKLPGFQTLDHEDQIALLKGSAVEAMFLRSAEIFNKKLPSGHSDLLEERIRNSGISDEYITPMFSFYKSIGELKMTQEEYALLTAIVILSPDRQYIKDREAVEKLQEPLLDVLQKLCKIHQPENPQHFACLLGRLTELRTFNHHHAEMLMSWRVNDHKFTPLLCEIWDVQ

Assay [24] concerns the target Vitamin D3 receptor (Homo sapiens) (UniProt P11473). The assay can be described thus: qHTS assay for small molecule agonists of vitamin D receptor signaling (AID 588543).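 Further: 0% = DMSO basal and 100% = reference agonist control.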 The essentials:
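Measured: β-lactamase reporter activity (CCF4, 405 nm excitation, 460/530 nm emission) in HEK293T VDR-UAS-bla cells after 16 h compound exposure at 37 °C. Normalization against 50 nM 1α,25-dihydroxyvitamin D3 and DMSO; Hill-fit EC50.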

The nature of assay [25]: qHTS assay for small molecule agonists of the antioxidant response element (ARE) signaling pathway (AID 651741; active means well fitted activation curve with a large enough effect in the signal ratio; the % refers to the signal ratio; further: potency means the concentration at half of the fitted maximal effect; on activation: % of control where 0% means no effect). The essentials:
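Quantitative HTS in HepG2 cells stably expressing an ARE-beta-lactamase reporter; 16 h compound exposure at 37 C, followed by 2 h room-temperature incubation with LiveBLAzer B/G FRET substrate and fluorescence measurement.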

The target in assay [26] is Cytochrome P450 3A4 (Homo sapiens) (UniProt P08684). The assay can be described thus: qHTS Assay for Activators of Cytochrome P450 3A4 (AID 885; active means well fitted curve in the direction sought with a large enough effect; an effect the other way counts as inactive or inconclusive; further: nearly all actives have a fitted effect of over 65% in size). The essentials:
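Steps: enzyme/substrate mix dispensed; compound added, 10 min RT; NADPH regeneration solution added, 60 min RT; luciferin detection buffer stops reaction; 20 min later luminescence measured.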

Each structure is given as a SMILES string. “And” between values parts separate entries of the source, which are not always exact repeats. Equal values may be shown once. Records with an inconclusive call do not appear. Some structures have more than one record in an assay (separate samples or runs), and their calls can disagree. The source made the active and inactive calls. Unless noted, the call rests on the fitted dose curve.

Sequence of Retinoic acid receptor RXR-alpha (Homo sapiens) (P19793 whole entry, looked up): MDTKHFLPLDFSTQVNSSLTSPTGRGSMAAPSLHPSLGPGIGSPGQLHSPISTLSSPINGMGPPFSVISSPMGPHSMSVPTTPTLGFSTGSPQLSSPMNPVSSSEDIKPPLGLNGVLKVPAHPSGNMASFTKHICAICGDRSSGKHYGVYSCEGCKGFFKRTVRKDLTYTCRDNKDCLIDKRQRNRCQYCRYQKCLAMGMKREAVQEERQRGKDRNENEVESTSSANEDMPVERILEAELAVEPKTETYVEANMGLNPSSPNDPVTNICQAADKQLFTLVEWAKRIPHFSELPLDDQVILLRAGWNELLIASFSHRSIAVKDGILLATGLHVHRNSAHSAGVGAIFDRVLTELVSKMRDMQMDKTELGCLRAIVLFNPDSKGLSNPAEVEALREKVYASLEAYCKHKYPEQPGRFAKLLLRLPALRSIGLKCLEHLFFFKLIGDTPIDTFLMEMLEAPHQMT
Sequence of Thyroid hormone receptor beta (Homo sapiens) (P10828 whole entry, looked up): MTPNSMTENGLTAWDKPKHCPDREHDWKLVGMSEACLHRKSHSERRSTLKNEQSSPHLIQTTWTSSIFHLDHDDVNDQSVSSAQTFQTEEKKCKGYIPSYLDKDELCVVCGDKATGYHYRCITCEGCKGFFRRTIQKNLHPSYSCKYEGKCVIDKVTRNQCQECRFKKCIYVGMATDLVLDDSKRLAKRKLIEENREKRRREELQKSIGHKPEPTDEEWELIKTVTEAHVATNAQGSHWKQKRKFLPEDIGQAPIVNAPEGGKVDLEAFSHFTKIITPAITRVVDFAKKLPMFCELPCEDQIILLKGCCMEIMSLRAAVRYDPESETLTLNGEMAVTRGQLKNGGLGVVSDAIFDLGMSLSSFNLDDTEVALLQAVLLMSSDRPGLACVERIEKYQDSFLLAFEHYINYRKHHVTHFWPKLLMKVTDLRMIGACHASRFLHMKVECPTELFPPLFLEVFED
Sequence of Nuclear receptor subfamily 1 group I member 2 (Rattus norvegicus) (Q9R1A7 whole entry, looked up): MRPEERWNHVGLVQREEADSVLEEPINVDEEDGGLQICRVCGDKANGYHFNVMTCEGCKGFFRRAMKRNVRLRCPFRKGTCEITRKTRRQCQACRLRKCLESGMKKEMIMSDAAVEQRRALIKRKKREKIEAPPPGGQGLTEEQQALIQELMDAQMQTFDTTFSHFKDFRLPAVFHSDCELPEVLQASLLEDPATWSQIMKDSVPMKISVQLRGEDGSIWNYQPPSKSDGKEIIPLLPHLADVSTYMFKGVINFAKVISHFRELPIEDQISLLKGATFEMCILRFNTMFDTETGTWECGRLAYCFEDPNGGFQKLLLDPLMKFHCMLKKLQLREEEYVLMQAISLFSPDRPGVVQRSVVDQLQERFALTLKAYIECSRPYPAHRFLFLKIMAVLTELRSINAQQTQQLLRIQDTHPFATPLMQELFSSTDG
Sequence of Cytochrome P450 3A4 (Homo sapiens) (P08684 whole entry, looked up): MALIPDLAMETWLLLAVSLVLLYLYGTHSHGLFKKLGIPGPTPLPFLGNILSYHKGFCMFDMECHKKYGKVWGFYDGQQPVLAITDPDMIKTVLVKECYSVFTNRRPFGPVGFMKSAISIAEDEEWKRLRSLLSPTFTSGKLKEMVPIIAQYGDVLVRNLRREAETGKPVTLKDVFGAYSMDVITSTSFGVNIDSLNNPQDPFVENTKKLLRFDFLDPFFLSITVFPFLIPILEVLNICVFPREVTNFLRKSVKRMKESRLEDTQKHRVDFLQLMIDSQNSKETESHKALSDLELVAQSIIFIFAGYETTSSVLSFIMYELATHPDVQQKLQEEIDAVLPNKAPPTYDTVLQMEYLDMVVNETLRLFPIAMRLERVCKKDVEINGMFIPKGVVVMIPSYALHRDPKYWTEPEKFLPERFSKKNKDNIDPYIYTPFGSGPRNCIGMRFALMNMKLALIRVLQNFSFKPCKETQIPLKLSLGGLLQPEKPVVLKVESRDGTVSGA
Sequence of Peroxisome proliferator-activated receptor alpha (Homo sapiens) (Q07869 whole entry, looked up): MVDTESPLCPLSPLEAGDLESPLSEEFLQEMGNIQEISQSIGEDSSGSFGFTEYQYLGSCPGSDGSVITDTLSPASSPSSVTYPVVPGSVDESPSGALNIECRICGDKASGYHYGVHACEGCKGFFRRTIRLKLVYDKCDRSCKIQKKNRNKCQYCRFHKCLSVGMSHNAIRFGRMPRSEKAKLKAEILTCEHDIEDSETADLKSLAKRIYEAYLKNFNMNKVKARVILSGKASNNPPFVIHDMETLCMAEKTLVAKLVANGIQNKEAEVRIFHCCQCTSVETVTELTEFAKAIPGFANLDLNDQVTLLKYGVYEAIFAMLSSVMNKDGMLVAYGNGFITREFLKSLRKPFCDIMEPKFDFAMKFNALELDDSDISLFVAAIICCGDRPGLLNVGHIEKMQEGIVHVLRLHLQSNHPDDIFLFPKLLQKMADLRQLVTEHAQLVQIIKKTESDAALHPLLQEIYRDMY
Sequence of Vitamin D3 receptor (Homo sapiens) (P11473 whole entry, looked up): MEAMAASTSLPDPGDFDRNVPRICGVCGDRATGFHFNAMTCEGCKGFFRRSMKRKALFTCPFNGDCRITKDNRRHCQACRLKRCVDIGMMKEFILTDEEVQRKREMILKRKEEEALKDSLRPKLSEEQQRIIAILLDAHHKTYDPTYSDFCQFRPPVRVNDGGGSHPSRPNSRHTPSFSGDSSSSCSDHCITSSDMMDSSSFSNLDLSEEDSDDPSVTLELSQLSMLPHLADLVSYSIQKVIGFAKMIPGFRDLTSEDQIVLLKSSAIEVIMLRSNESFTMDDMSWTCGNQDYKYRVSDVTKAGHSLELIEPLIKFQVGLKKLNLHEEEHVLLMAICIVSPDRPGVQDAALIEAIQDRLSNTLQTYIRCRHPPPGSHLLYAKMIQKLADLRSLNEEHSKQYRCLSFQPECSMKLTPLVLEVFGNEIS

As for `CCOP(=S)(Oc1cnc(C(C)(C)C)nc1)OC(C)C` (stereo unspecified), the activation in assay [1] is 2.58% (inactive); in assay [14], -2.32% (inactive); in [15], -0.139% (inactive); in [16], 6.61% (inactive). The Potency result in [2], in assay [5], in assay [6], in assay [7], in assay [9] and in assay [10] was “inactive” each time. Besides, the Potency result in assay [18] and in [21] was “inactive” each time. The call in assay [3] was inactive. Besides, the max response is -24.6% in [4]; -5.29% in [8]; 10.2% in assay [11]; 1.44% (inactive) in assay [12]; -0.258% (inactive) in [17]; -5.89% (inactive) in assay [19]. For the same compound, the max response was -6.73% (inactive) in assay [20] and 6.76% (inactive) in assay [22]. In addition, in assay [13], the activity change % (negative = inhibition) was 4.48% (inactive).

In the case of `CN(c1c(Br)cc(Br)cc1Br)c1c([N+](=O)[O-])cc([N+](=O)[O-])cc1C(F)(F)F`, the activation was 1.9% (inactive) in [23] and -7.94% (inactive) in assay [16]. Besides, in [24], the compound was classed as inactive. For the same compound, the max response in assay [11] was -24%; in assay [22] it was -14.1% (inactive). Further, the Potency in assay [12] was 8.91 µM (active); in [25] it was 5.45 µM (active); in assay [20] it was 39.8 µM (active); in [21], 7.08 µM (active). Besides, in assay [18], the Potency result was “inactive”.

Regarding `Cc1ccc([N+](=O)[O-])cc1N`, in assay [26], the Potency result is “inactive”. Besides, the activation in assay [23] is -0.807% (inactive) and -1.04% (inactive). Further, in assay [3], the compound was called inactive. The Potency in [25] was 33.5 µM (active) and inactive.

Source of the values: PubChem BioAssay (NCATS).
